ALOX12 inh: blocks human arachidonate 12S-lipoxygenase; purified 12hLO, xylenol orange hydroperoxide absorbance; Potency, µM (highest dose often 108 µM), inactives show top-dose activity change, negative = inhibition, hits mostly inhibitors; 1.1% of 580,000 active; also: potency is read from the fitted curve at half-maximal effect
Target sequence (P18054 whole entry, looked up): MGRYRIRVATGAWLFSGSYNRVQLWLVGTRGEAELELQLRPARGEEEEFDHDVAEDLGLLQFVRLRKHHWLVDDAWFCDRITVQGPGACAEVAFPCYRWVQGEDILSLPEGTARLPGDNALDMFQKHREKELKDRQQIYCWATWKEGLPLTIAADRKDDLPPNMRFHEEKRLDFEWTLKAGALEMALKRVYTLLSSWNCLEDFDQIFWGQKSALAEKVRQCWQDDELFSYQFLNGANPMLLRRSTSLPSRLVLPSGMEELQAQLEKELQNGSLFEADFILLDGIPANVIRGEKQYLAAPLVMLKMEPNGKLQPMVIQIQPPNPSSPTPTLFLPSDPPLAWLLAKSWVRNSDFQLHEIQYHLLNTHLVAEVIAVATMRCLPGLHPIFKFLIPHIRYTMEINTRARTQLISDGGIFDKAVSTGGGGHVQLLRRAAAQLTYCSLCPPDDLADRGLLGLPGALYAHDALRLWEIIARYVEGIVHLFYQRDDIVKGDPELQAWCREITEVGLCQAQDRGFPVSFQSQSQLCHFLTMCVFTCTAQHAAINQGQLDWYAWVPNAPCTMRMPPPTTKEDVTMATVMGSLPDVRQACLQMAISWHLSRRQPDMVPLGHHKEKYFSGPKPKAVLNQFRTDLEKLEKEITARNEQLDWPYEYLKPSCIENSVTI
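Purified human 12hLO (150 nM final) in 25 mM Hepes, 0.01% Triton X-100, pH 7.0 was preincubated 15 min at room temperature with compound. Then 40 uM arachidonic acid was added, 30 min. Hydroperoxide was read by Fe-XO absorbance ratio 573/405 nm.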
TDP1 cell CPT: DT40-hTDP1 cell growth loss with CPT; chicken DT40 Tdp1-/-;hTDP1 cells + 20 nM CPT, ATP luminescence, 48 h; Potency, µM (top dose mostly 46.2 µM), for inactives: top-dose activity change, negative = growth inhibition, usual class: inhibitors; 12% of 420,000 active; AID 686979; also: potency is read from the fitted curve at half-maximal effect; nearly all actives have a fitted effect of over 55% in size
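Cell growth measured by CellTiter-Glo luminescence after a minimum 48 h, 37 C compound exposure with 20 nM CPT in Tdp1-knockout DT40 cells stably expressing hTDP1, seeded 400/well; qHTS titration format.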
HT1080 IDH1KD tx: kills HT-1080 cells with IDH1 knockdown; AID 686971; 2% of 360,000 active; HT-1080 IDH1 knockdown viability, ATP luminescence, 48 h; Potency, µM (top dose mostly 46.1 µM), inactives show at the top dose activity, negative = toxicity, hits mostly cytotoxic;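 also: potency is read from the fitted curve at half-maximal effect; 0% = DMSO wells and -100% = cell-free medium wells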
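In this qHTS, HT-1080 cells depleted of IDH1 are exposed for 48 h at 37 °C to compound titrations. Toxicity is scored from CellTiter-Glo luminescence, with DMSO as full viability and medium alone as none.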
IL-1B inflam inh: inflammasome signaling inhibition, IL-1 beta readout | 4.7% of 360,000 active | THP-1 LPS/ATP IL-1B secretion, AlphaLISA, 16 h; active compounds read low | activity change, % at 57.5 µM; in the data active = activity change below about -50%; inconclusive = mostly about -30% to -49%
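THP-1 cells pretreated 1 hr with compounds (up to 57.5 uM final), then stimulated with LPS (250 ng/mL final) plus ATP (1.25 mM final); secreted IL-1B measured by AlphaLISA after 16 hr, decreased signal indicating inhibition.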
DT40 TDP1 no CPT: qHTS for Inhibitors of human tyrosyl-DNA phosphodiesterase 1 (TDP1): qHTS in cells in absence of CPT; DT40 Tdp1-/- hTDP1 cells, no CPT, ATP luminescence, 48 h; Potency, µM (top dose mostly 46.2 µM), without a hit: at the highest dose activity change, negative = growth inhibition, actives largely listed as inhibitors; 15% of 420,000 active; also: potency is read from the fitted curve at half-maximal effect; nearly all actives have a fitted effect of over 55% in size
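Compound effects on proliferation are scored in DT40 Tdp1-/-;hTDP1 cells in the absence of CPT. ATP levels (CellTiter-Glo luminescence) are recorded after a ≥48 hr, 37 °C incubation.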
HT1080NT lethal: kills 2HG-producing HT-1080-NT fibrosarcoma cells; HT-1080-NT fibrosarcoma viability, CellTiter-Glo ATP luminescence, 48 h; Potency, µM (highest dose often 46.1 µM), without a hit: top-dose activity, negative = less viability, actives largely listed as cytotoxic; 1.6% of 360,000 active; AID 686970;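 also: NT is the 2HG producing partner of a matched IDH1 knockdown line; potency is read from the fitted curve at half-maximal effect; 0% = DMSO-treated cells and -100% = media-only wells without cells; nearly all actives have a fitted effect of over 55% in size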
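750 cells/well, RPMI + 5% FBS; 2 h settle, compound pin-transfer, 48 h at 37 degrees C. CellTiter-Glo 10 min RT, luminescence. Normalized to DMSO and media-only wells.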
The depositor's hits bear a star; ? = inconclusive; · = no result given; [ ] = remark or other dose. Only a selection was taken, and hits are over-represented in it overall. Unless noted, calls follow the shape of the dose curve; as a rule, active = well fitted curve in the direction sought with a large enough effect; inconclusive = small, poorly fitted or top-dose-only effect, or another doubt; inactive = no such curve, though single readings can be large; an effect the other way counts as inactive or inconclusive. Unless noted, % is scaled to controls: 0 for no effect and ±100 for the full control effect.

SMILES | ALOX12 inh | TDP1 cell CPT | HT1080 IDH1KD tx | IL-1B inflam inh | DT40 TDP1 no CPT | HT1080NT lethal
COc1ccc(S(=O)(=O)N(CC(=O)Nc2ccc(C)cc2)c2ccc(C)cc2)cc1OC | 0.0% | · | · | · | · | ·
COc1ccc(CCn2c(-c3cc([N+](=O)[O-])cc([N+](=O)[O-])c3)nc3nc4ccccc4nc32)cc1 | ? | ? | 22.0% | 13.5 | ? | 11.6%
CCOC(=O)c1c(C)[nH]c(C)c1S(=O)(=O)N1CCC(C(=O)NCc2cccc(C)c2)CC1 | -5.7% | -2.0% | · | · | -9.2% | ·
CCCCS(=O)(=O)c1oc(-c2cccs2)nc1S(=O)(=O)c1ccc(F)cc1 | -13.9% | 0.82µM* | · | · | 0.581µM* | ·
CCc1nnc(NC(=O)CSc2nccn2Cc2ccccc2)s1 | -6.0% | ? | · | · | 20.6µM* | ·
CCOC(=O)c1cccn1C1C(=O)N(Cc2ccc(Cl)nc2)c2c(F)cccc21 (stereo not drawn) | 56.2µM* | · | · | · | · | ·
CC(C)C(=O)Nc1nnc(SCC(=O)Nc2ccc3c(c2)OCCO3)s1 | 0.7% | 4.7% | 11.8% | 15.8 | -28.0% | 7.1%
COc1ccc(Cl)cc1NC(=S)N(CCCN1CCOCC1)Cc1cn(C)c2ccccc12 | -2.7% | 13µM* | -22.5% | -19.1 | ? | ?
Cc1ccccc1-c1ccc2c(c1)[C@@H]1C[C@H]3[C@@H](CN1CC2)[C@H](C)OC(c1ccccc1)N3C (stereo partly drawn) | -3.6% | · | · | · | · | ·
CCOCCCNC(=O)c1ccc2c(c1)N=C(CC)c1cc(Br)ccc1S2 | 1.1% | 0.0366µM* | 0.092µM* | -10.8 | 0.0326µM* | ?
O=C(NC(=S)Nc1ccccc1N1CCOCC1)c1ccc(-c2cc(Cl)ccc2Cl)o1 | ? | ? | 5.6% | 12.8 | 23.1µM* | 5.2%
CCS(=O)(=O)c1oc(-c2ccc(F)cc2)nc1S(=O)(=O)c1ccccc1 | -13.9% | 0.259µM* | · | · | 0.581µM* | ·
COC1=C(NCc2ccc3c(c2)OCO3)C(=O)C(OC)=C(NCc2ccc3c(c2)OCO3)C1=O | 8.91µM* | -11.2% | 17.1% | -14.4 | -6.8% | -0.6%
COc1ccccc1CCNC(=O)C(=O)NCC(c1cccs1)S(=O)(=O)c1cccs1 (stereo not drawn) | -29.4% | ? | · | · | ? | ·
CC(=O)N1CCCc2cc(S(=O)(=O)N(C)CC(=O)Nc3ccc(Cl)cc3C)ccc21 | ? | 23.1µM* | · | · | 23.1µM* | ·
O=C(NC1CCCCC1)N1Cc2[nH]cnc2C[C@H]1c1nc(-c2cccc([N+](=O)[O-])c2)no1 | 6.31µM* | · | · | · | · | ·
Cc1ccc(NC(=S)NNS(=O)(=O)c2ccc3ccccc3c2)cc1Cl | 39.8µM* | 17.1% | 13.4% | 3.5 | -7.4% | 10.4%
COc1ccc(-c2csc(C(O)c3ccc(F)c(F)c3)n2)cc1 (stereo not drawn) | ? | 18.4µM* | ? | 6.0 | 13µM* | -17.5%
COc1ccc(C)cc1NC(=O)Cn1cc(S(=O)(=O)Cc2ccccc2Cl)c2ccccc21 | ? | ? | · | · | 20.6µM* | ·
COc1ccc(-c2[nH]c(-c3ccc(F)cc3)nc2SCC(=O)NC2CCCC2)cc1 | -1.3% | ? | -29.0% | -14.2 | ? | -16.9%
CN(C)S(=O)(=O)c1cccc(NC(=O)c2ccc(N3CCOCC3)c([N+](=O)[O-])c2)c1 | 3.7% | 16.4µM* | -10.5% | -7.2 | ? | -15.7%
Cc1cc(C)cc(-n2c(C)cc(/C=N/NC(=O)c3ccncc3)c2C)c1 | 31.9% | -5.6% | -18.7% | 1.5 | -22.1% | -30.3%
CC(=O)c1cn(CC(=O)N2CCC(C(N)=O)CC2)c2ccccc12 | 45.0% | · | · | · | · | ·
NC(=O)COc1ccccc1C(=O)Nc1ccccc1 | · | 1.8% | · | · | 1.7% | ·
O=C(COC(=O)c1ccc(F)c(S(=O)(=O)N2CCOCC2)c1)Nc1ccc(Cl)cn1 | -9.9% | -2.6% | 2.1% | 49.7 | -11.6% | -6.4%
SMILES | ALOX12 inh | TDP1 cell CPT | HT1080 IDH1KD tx | IL-1B inflam inh | DT40 TDP1 no CPT | HT1080NT lethal
C=Cc1ccc(Cn2c(C(=O)O)c(CNCc3ccccc3)c3ccc(OC)cc32)cc1 | 3.98µM* | ? | · | · | 14.6µM* | ·
CCCCCn1cc2c(c1-c1ccccc1Br)c(=O)n(C)c(=O)n2C | ? | 11.6µM* | · | · | 11.6µM* | ·
Cc1ccc(NC(=O)COC(=O)C2CC(=O)N(Cc3ccccc3)C2)cc1F (stereo not drawn) | -29.8% | 12.4% | -8.0% | 5.2 | -28.1% | -4.3%
CCc1ccc(NC(=O)Nc2ccccc2OCc2cc(=O)n3ccccc3n2)cc1 | -1.5% | ? | · | · | ? | ·
O=C(NC(=S)Nc1ccc(N2CCCCC2)cc1)c1ccco1 | -13.6% | -1.3% | 14.1µM* | -7.1 | -23.9% | 7.08µM*
Cc1nc(C(=O)Nc2ccc(Cl)cc2)sc1C1(C)CC(c2cccc([N+](=O)[O-])c2)=NO1 (stereo not drawn) | 6.3% | ? | -12.4% | -6.1 | ? | 4.9%
CCn1nc(C)c(CCNC(=O)C2CCC(=O)N(C3CCCC3)C2)c1C (stereo not drawn) | -3.5% | · | · | · | · | ·
O=C1NCN(Cc2ccc(Cl)cc2)C12CCN(CC1CCCCC1)CC2 | -19.1% | · | · | · | · | ·
CSc1cccc(NC(=O)CN(C)S(=O)(=O)c2ccc3c(c2)n(C)c(=O)c(=O)n3C)c1 | 3.6% | -15.9% | · | · | -24.6% | ·
COCC(C)n1c(C)cc(C(=O)Cn2cnc3scc(-c4ccc(C)s4)c3c2=O)c1C (stereo not drawn) | 1.0% | · | · | · | · | ·
CNC(=O)[C@@H]1CN(C(=O)CCc2cc(OC)no2)C[C@H]1c1n[nH]c(C)n1 | 28.2% | · | · | · | · | ·
O=C(COC(=O)/C=C/c1ccccc1)NCc1ccco1 | -5.7% | -1.2% | 3.2% | 38.3 | -8.2% | -4.5%
FC1(F)CN[C@H](c2nc(-c3cccnc3)no2)C1 | 45.4% | · | · | · | · | ·
COC(=O)CC1Oc2ccc(F)cc2-n2cc(-c3ccc(Cl)cc3)nc21 (stereo not drawn) | -11.5% | 9.2µM* | · | · | 4.11µM* | ·
O=C1COCc2ccc(-c3cccc(CO)c3)cc2N1CCc1ccccc1 | -7.3% | · | · | · | · | ·
COc1cc(NC(=O)N2CCNC2=O)cc(C(=O)Nc2cccc(C(F)(F)F)c2)c1 | -17.7% | 3.66µM* | 5.8µM* | 38.3 | 4.11µM* | 4.61µM*
